# From the supplement of paper PMC11026393
# Tested on: H1299
# Test: difference in mean normalized H2B-mRuby nuclear fluorescence intensity relative to DMSO control (normalized intensity difference (DMSO = 0)); higher = stronger increase in transgene reporter fluorescence
# Settings: 24 h
# Protocol: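 Cancer cell lines stably expressing H2B-mRuby2 from a lentiviral PGK promoter were treated with each drug for 24 h and imaged on a Leica DMI8 (ex 541-551 / em 565-605 nm). Nuclei were segmented in CellProfiler. The value is the difference in mean per-nucleus normalized H2B-mRuby intensity versus DMSO-treated cells (about 3 repeats x 4 fields). Doxorubicin is itself fluorescent. Dasatinib is in nM.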
Compound,difference (concentration: 0.1),difference (concentration: 0.5),difference (concentration: 1),difference (concentration: 5),difference (concentration: 10),difference (concentration: 25),difference (concentration: 100),difference (concentration: 500)
Cc1sc2c(c1C)C(c1ccc(Cl)cc1)=N[C@@H](CC(=O)OC(C)(C)C)c1nnc(C)n1-2 (concentration unit: uM),0.176,0.367,0.441,0.532,0.625,,,
CN[C@@H]1C[C@H]2O[C@@](C)([C@@H]1OC)n1c3ccccc3c3c4c(c5c6ccccc6n2c5c31)C(=O)NC4 (concentration unit: nM),,,,-0.113,-0.185,-0.17,0.0873,0.138
